± gives the standard deviation.

This assay has as its system MILI (PIWIL2) piRISC loaded with piRNA #1 (26 nt). In words: pre-steady-state target cleavage rate (min^-1); guide: piRNA #1 5'p-UGAGGUAGUAGGUUGUAUAGUAUCCA; MIWI and MILI are mouse PIWI proteins and EfPiwi is from a freshwater sponge; tags in brackets are library labels; higher = faster piRNA-guided slicing of the target. To be noted: auxiliary factor: 500 nM mouse GTSF1. An outline of the steps: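 Cleave-'n-Seq used a transcribed, DNA-blocked target RNA library at 0.1 nM and active affinity-purified piRISC with one synthetic guide at 1 nM, with or without 500 nM GTSF1 partner protein, in HEPES–potassium acetate buffer at 33 °C for 0–8 or 0–960 min. Uncleaved targets were sequenced and normalised to depth and to weakly complementary targets, and three trials were pooled with k3 capped at 0.0001 min^-1. The pre-steady-state cleavage rate was estimated by a burst-and-steady-state fit.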
GGAGACCAUACUAUUCAACCUACUACCACA: the “pre-steady-state target cleavage rate” value came out at 0.189 ± 0.023.

Turning to GGAGACCUAUGAAUACAUCCUACUACCUGA, the “pre-steady-state target cleavage rate” value came to 0.00353 ± 0.002. Under GGAGACCUAACUAUACAUCCUACUUCCUCA stands 0.14 ± 0.044; under GGAGACCUAUGUAUACAACCUACUAGCACA, 0.00507 ± 0.0028.

In the case of GGAGACCUAACUAUUCAUCCUACUACCUCA, the “pre-steady-state target cleavage rate” value came to 0.322 ± 0.043. To GGAGACCUAACUAUAGAACGUACUACCUCA belongs 0.00603 ± 0.0028; to GGAGAGGAUACUAUACAUGGUACUACCUCA, 0.00387 ± 0.0028.

In the case of GGAGACCUAUCUAUACUUGCUACUACCUCA, the “pre-steady-state target cleavage rate” value is 0.0151 ± 0.0031. Consider GGAGUGGAUACUAUUACAACCUACUACCUCA, for which the “pre-steady-state target cleavage rate” value is 0.155 ± 0.0095.

For the sequence GGAGAGGAUUCUAUACAACCUAGUACCUCA, the “pre-steady-state target cleavage rate” value is 0.0548 ± 0.0098. For GGAGACCUAUGUAUACAUCCUACUACCUGA, the “pre-steady-state target cleavage rate” value worked out at 0.0651 ± 0.017. Turning to GGAGACCAUACUAUAGAUCCUACUACCUCA, the “pre-steady-state target cleavage rate” value is 0.229 ± 0.026. Under GGAGACCUAUCUUUAGAACCUACUACCUCA stands 0.0437 ± 0.0095. To GGAGACCUAACUAUACAUCCUACUACCACA belongs 0.251 ± 0.046; to GGAGACCUAUGAUAUGUUGCUACUCCUCA, below 0.0001; to GGAGACCUAUGAAUACAACCUACUACACUCA, 0.00526 ± 0.0026. To GGAGACCUUACAAUACAACCUACUACCACA belongs 0.133 ± 0.015; to GGAGACCUAUCUAUACUACCUAGUACCUCA, 0.0113 ± 0.0036. On to GGAGACCUAUCUAUACAACCUACAUACCUCA, for which the “pre-steady-state target cleavage rate” value is 0.113 ± 0.015. As to GGAGACCUAUGAAUACAAGCUUCUACCUCA, the “pre-steady-state target cleavage rate” value worked out at 0.0038 ± 0.002.

In the case of GGAGACCAUACUAAUCAACCUACUACCUCA, the “pre-steady-state target cleavage rate” value was 0.17 ± 0.019. To GGAGACGAUACUUUACAACCUACAACCUCA belongs 0.0642 ± 0.013. Under GGAGACCUAUCAAUUCAACCUACUACCUCA stands 0.00721 ± 0.0029. On to GGAGACCUAACUAUACUACCUACUACCACA, for which the “pre-steady-state target cleavage rate” value amounted to 0.0974 ± 0.017.

With GGAGACCUAUGAUUACAACCUACAUCCUCA, the “pre-steady-state target cleavage rate” value came to 0.00278 ± 0.0025. Take GGAGACCUAUGAUAACAACUUACUACCUCA: the “pre-steady-state target cleavage rate” value was 0.00545 ± 0.0023. To GGAGACCAAACUUUACAACCUACUACCUCA belongs 0.137 ± 0.034. To GGAGACCUUACUAUUCAUCCUACUACCUCA belongs 0.231 ± 0.018. To GGAGACCUAUCUAUACAACCAAGUACCUCA belongs 0.00317 ± 0.0031.

GGAGACGAUAGUAUACAACCUACUACCACA: the “pre-steady-state target cleavage rate” value was 0.136 ± 0.015. Consider GGAGACCUUACUAUACUACCUACAACCUCA, for which the “pre-steady-state target cleavage rate” value was found to be 0.13 ± 0.011. Under GGAGACCUAUGUAAACAAGCUACUACCUCA stands 0.0459 ± 0.0073; under GGAGACCUAUCUAUACAACCUACUACGUGA, 0.0608 ± 0.013; under GGAGACCAUACUAUACAUGCUACUACCUCA, 0.0704 ± 0.01.

As for GGAGACCUAUGAUAUGUACCUUCUACGUCA, the “pre-steady-state target cleavage rate” value is below 0.0001. Under GGAGUGGUUACUAUAGAACCUACUACCUCA stands 0.175 ± 0.014; under GGAGACCUAUGUAUACAAUCUACUACCUCA, 0.0642 ± 0.011; under GGAGACCUAUCUAUACAGCCUACUACCUCA, 0.0315 ± 0.006. To GGAGACCUAUGUAUCCAACCUACUACCUCA belongs 0.0333 ± 0.005; to GGAGACCUAUGAUAACAACCUACACCUCA, below 0.0001.
